# Screening results deposited in PubChem by several laboratories.
# A selection: hits, their analogues and other compounds. The true share with any hit is near 32%.
# CYP2C9 act – CYP2C9 (human) activation; P11712; recombinant CYP2C9, luciferin-H conversion, luminescence; active compounds read high; factor 1 = untreated enzyme, 0 = blocked; activation factor at 5 µM; hit rate 1.4% among 96,000;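 active = activation factor of 2 or more for CYP2C9 at a 5 µM dose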;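 note: 0 = sulfaphenazole-blocked wells and 1 = vehicle-only wells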
# PostGolgi yeast – growth inhibition of a yeast mutant, post-Golgi transport screen; post-Golgi transport phenotypic cell assay; inhibition, % at 10 µM; hit rate 0.9% among 98,000; AID 739;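 note: yeast cells grown in 1536-well plates; yeast grown about 18 h at 30C before absorbance read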
# PostGolgi ctrl – yeast control strain growth, post-Golgi counter-screen. AID 738. efflux-deficient yeast background strain, growth absorbance A615, 16 h. inhibition, % at 10 µM. hit rate 5% among 98,000
# CYP2C19 inh – blocks human cytochrome P450 2C19; P33261; CYP2C19 Supersomes, luciferin-H EGE luminescence, 30 min; inhibition, % at 5 µM; hit rate 21% among 96,000; AID 778;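 active = CYP2C19 inhibition above a set limit at 5 µM in the primary screen, cut at about 50% in these data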;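 note: plate controls were negative control wells for no effect and 2.5 mM tranylcypromine positive control for full effect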
# Target sequence (P33261 whole entry, looked up): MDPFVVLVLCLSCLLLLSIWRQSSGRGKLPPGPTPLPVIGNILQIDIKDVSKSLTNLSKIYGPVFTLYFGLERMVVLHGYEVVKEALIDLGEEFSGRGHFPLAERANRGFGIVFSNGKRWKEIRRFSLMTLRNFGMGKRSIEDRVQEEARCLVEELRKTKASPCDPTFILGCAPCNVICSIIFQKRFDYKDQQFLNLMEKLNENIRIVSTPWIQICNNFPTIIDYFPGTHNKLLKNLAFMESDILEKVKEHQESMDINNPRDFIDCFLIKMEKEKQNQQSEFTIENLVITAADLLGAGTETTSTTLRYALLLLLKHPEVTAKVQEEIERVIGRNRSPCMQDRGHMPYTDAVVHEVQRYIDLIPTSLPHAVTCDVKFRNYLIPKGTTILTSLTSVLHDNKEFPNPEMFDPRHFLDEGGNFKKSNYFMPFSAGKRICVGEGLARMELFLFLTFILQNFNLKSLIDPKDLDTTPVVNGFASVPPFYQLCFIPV
# CYP2C19 act – increases human CYP2C19 enzyme activity | recombinant CYP2C19, luciferin-H EGE luminescence; active compounds read high; 0 = fully inhibited enzyme, 1 = untreated enzyme | activation factor at 5 µM | 96,000 tested, under 10 active;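 active = activation factor of at least 2 at 5 µM in the primary screen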;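 note: 0 = wells with 2.5 mM tranylcypromine and 1 = vehicle-only wells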
# CYP2C9 inh – human CYP2C9 inhibition | P11712 | CYP2C9 Supersomes, luciferin-H conversion, luminescence | inhibition, % at 5 µM | hit rate 20% among 96,000;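 active = blocking of liver enzyme CYP2C9 beyond about 50% at 5 µM, limit read from the data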
# * = called active by the depositor; · = no result shown. Cut-off read from the data, not from the text of the source, unless noted: active = inhibition above about 30%; inactive = the rest.
SMILES,CYP2C9 act,PostGolgi yeast,PostGolgi ctrl,CYP2C19 inh,CYP2C19 act,CYP2C9 inh
O=C(c1ccccc1F)N1CCN(c2ccccc2F)CC1,0.7,2.7,5.6,67.7*,0.3,32.4
O=C(NCc1cccnc1)c1ccc(COc2ccccc2Br)o1,0.4,1.9,11.2,79.4*,0.2,60.9*
CCCc1nc2ccccc2c(C(=O)OCC(=O)Nc2ccc(S(=O)(=O)N3CCOCC3)cc2)c1CC,0.2,-3.5,8.8,7.7,0.9,75.5*
Brc1cccc(-c2cnc3n2CCCCC3)c1,0.9,-0.8,23.6,82.9*,0.2,6.6
COc1cc(OC)cc(C(=O)Nc2cccc(C(C)=O)c2)c1,0.2,-4.5,4.2,70.8*,0.3,76.5*
COc1ccc(C2CC(c3ccccc3C)n3nc(N)nc3N2)cc1 (centres undefined),0.9,-2.7,-1.9,57.0*,0.4,7.3
CCCOc1cccc(C(=O)N(Cc2ccco2)C2CCS(=O)(=O)C2)c1 (centres undefined),·,4.1,3.6,·,·,·
O=C(Nc1ccn(-c2ccccc2)n1)c1ccc(S(=O)(=O)N2CCCCCC2)cc1,0.5,-7.9,30.8*,52.7*,0.5,46.5
CCOc1ccc(C2c3cc(OC)c(OC)cc3CC(=O)N2c2ccc(OC)cc2)cc1 (centres undefined),0.6,-5.6,1.5,26.9,0.7,35.4
CCc1nnc(NC(=O)C2CCN(c3nc(C)cc(C)n3)CC2)s1,0.8,2.5,0.0,-2.7,1,24.1
COc1ccc(NC(=O)CN2CCC(C)CC2)cc1,1,-4.6,4.3,89.3*,0.1,2.6
CCCCN1C(=O)C(NC(C)=O)c2cc(Br)ccc21 (centres undefined),0.8,-7.6,-0.8,78.7*,0.2,23.7
CCOc1ccc(Cc2nnc(SCC(N)=O)n2C)cc1,0.9,0.6,5.9,4.0,1,13.3
Cc1ccc(-c2nnc(SCC(=O)Nc3ccccc3F)o2)cc1,0.6,3.0,12.9,24.3,0.8,37.3
CCOC(=O)c1c(C)c(C(=O)NC(C)COC)c(C)n1CC (centres undefined),1,8.1,7.2,5.0,0.9,0.2
CCN1C(=O)c2cccc3c(S(=O)(=O)NCCCN4CCOCC4)ccc1c23,0.5,3.3,9.1,54.0*,0.5,46.1
Cn1nc(-c2ccc(OCC(=O)NCC3CCCO3)cc2)c2ccccc2c1=O (centres undefined),0.5,-1.6,-1.7,45.7,0.5,54.5*
Cc1nn(Cc2ccccc2)c(C)c1NC(=O)c1cc(-c2ccc3c(c2)OCO3)on1,1.1,-7.9,10.0,-12.3,1.1,-7.0
CCOCCN1CCN(c2c(C)c(C)nc3cc(-c4cc(OC)cc(OC)c4)nn23)CC1,0.5,-3.2,28.2,86.6*,0.1,54.1*
NC(=S)N/N=C\c1ccc(-c2cccc(Cl)c2Cl)o1,0.9,8.6,48.5*,-8.9,1.1,10.8
COc1ccccc1OCCn1c(C(C)O)nc2ccccc21 (centres undefined),0.9,18.6,2.5,85.2*,0.1,6.9
NC(=O)C1(N2CCCCC2)CCN(C(=O)c2cccn3c(=O)c4cc(Cl)ccc4nc23)CC1,·,-17.1,-6.2,·,·,·
COc1ccc(OC)c(NC(=O)CC2C(=O)NCCN2C(=O)Nc2cccc(Cl)c2)c1 (centres undefined),0.3,-2.3,-6.2,41.3,0.6,71.5*
Cc1ccccc1CSc1n[nH]c(NS(=O)(=O)c2ccccc2)n1,0.8,-15.2,2.4,36.4,0.6,18.1
COCCNC(=O)C(C)OC(=O)c1cc2sccc2n1C (centres undefined),1.1,-0.5,9.3,49.6,0.5,-9.2
SMILES,CYP2C9 act,PostGolgi yeast,PostGolgi ctrl,CYP2C19 inh,CYP2C19 act,CYP2C9 inh
C=CCn1nnc2sc3c(c2c1=O)CCC(C)C3 (centres undefined),0.5,3.8,10.2,96.9*,0,49.1
COC(=O)c1cc(NCc2cccs2)ccc1N1CCOCC1,0.4,-7.7,6.8,77.1*,0.2,63.7*
COc1cc(C(=O)Nc2cccc3cccnc23)cc(OC)c1OC,0.5,31.8*,4.7,35.6,0.6,46.0
CCCCNC(=O)CSc1nc2ccccc2c(=O)n1CC1COc2ccccc2O1 (centres undefined),0.7,7.4,11.4,70.3*,0.3,31.6
CC(=O)N1CCN=C1SCc1ccc(Br)cc1,0.4,17.7,11.3,53.8*,0.5,62.1*
O=C(NCc1ccco1)C1CN(S(=O)(=O)c2ccccc2)CCN1S(=O)(=O)c1ccccc1 (centres undefined),0.5,-5.2,9.2,56.3*,0.4,50.5*
Nc1nnc(SCc2coc(-c3ccc(Cl)cc3)n2)s1,1,-2.6,4.5,-4.1,1,2.1
O=S(=O)(NCc1ccccc1)c1cccc2cccnc12,0.2,-3.0,3.3,78.9*,0.2,77.8*
Cc1c(Br)cc(C(=O)OC2CCN(C)CC2)c(C)c1C,2.3*,-2.6,1.9,21.9,0.8,-126.2
Cc1cccc(C)c1NC(=O)CSc1nc(C)c(CC(=O)c2ccc(Br)cc2)c(C)c1C#N,0.8,-5.2,-0.7,-6.1,1.1,21.1
Cc1sc2nc(-c3cccs3)nc(N3CCCN(C)CC3)c2c1C,0.8,·,·,16.5,0.8,18.2
c1ccc(COc2ccc(-c3csnn3)cc2)cc1,0.5,-1.2,17.6,68.2*,0.3,45.4
CC(=O)Nc1ccc(S(=O)(=O)NCCc2ccc(S(N)(=O)=O)cc2)cc1,0.7,3.6,1.8,-6.7,1.1,25.3
CCC(C)(C)C1CCC(=NNC(=O)c2ccoc2C)CC1 (centres undefined),0.9,8.9,-3.6,7.3,0.9,7.5
Cc1nc(NCCCn2ccnc2)c2oc3ccccc3c2n1,0,-8.3,1.8,84.7*,0.2,95.8*
CC(C)N1CCC2(CC1)N=C(c1ccc3c(c1)OCO3)CC(c1cc(Cl)ccc1O)N2 (centres undefined),0.8,15.0,50.1*,10.9,0.9,19.5
Nc1ncc(-c2nnnn2-c2ccc(Cl)cc2)c(-c2ccc(Cl)cc2)n1,0.9,-10.3,36.4*,22.6,0.8,13.9
COc1ccc(-c2nnn(Cc3nn[nH]n3)n2)cc1OC,0.4,-7.3,-5.6,20.4,0.8,57.9*
Cc1ccc(SCc2nc(-c3ccncc3)no2)cc1,0.1,7.2,13.5,98.7*,0,90.7*
O=C(Nc1cccnc1)C1CCCN(S(=O)(=O)c2ccccc2)C1 (centres undefined),0.6,0.3,-0.5,64.5*,0.4,42.0
COC(=O)c1cc(-c2ccc3c(c2)OCO3)nc2ccccc12,0.6,14.1,0.4,6.7,0.9,38.7
CC1=NN(C(=O)Cc2ccccc2)C(O)(c2cccnc2)C1 (centres undefined),1.1,2.5,-1.8,3.8,1,-9.8
CC1(C)N(OCc2ccccc2)C(=O)C(=O)N(OCc2ccccc2)C1(C)C,1,-4.0,2.1,1.2,1,0.6
Cc1ccccc1CSc1nccn1-c1ccccc1,0.4,-11.4,0.3,81.6*,0.2,57.4*
COc1cc(NC(=O)Nc2cccc(Cl)c2)c(OC)cc1NC(=O)CN1CCCCC1,0.8,8.7,3.3,16.3,0.8,17.6
O=C(COc1ccc(S(=O)(=O)NC2CCCCC2)cc1Cl)NCC1CCCO1 (centres undefined),0.1,-7.2,9.1,57.9*,0.4,89.9*
CCc1c(C)nc2nc(NC(C)=O)[nH]n2c1=O,0.8,4.7,19.2,-24.9,1.2,17.5
